# The sample as a whole holds a higher share of hits than the screen did.
# mcGAS MS inh: blocks mouse cGAS cGAMP production. recombinant mouse cGAS, cGAMP by RapidFire MS. hit rate 0.18% among 130,000. Q8C6L5. inhibition, % at 12.5 µM. AID 1259397;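 active = inhibition of cGAS enzyme activity at or above 60%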;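 note: enzyme stimulated by 45 bp dsDNA with ATP and GTP substrates; cGAMP share of summed cGAMP plus half ATP and half GTP signals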
# * marks the source's active call; other numbers are inactive results; ! = repeats disagree.
SMILES,mcGAS MS inh
CC(C)N1CCCC(N2CCN(C(=O)OC(C)(C)C)CC2)C1 (configuration not stated),-6
CC(Nc1ccc(Cl)cc1Cl)C(=O)O (configuration not stated),31
CCCCc1ccc(-c2nc(C=Nc3ccc(I)cc3)c(O)o2)cc1,-2
O=C(O)C=CC1=Cc2cc(Cl)ccc2OC1,-8
O=C(NCCCn1cnc2ccccc21)c1cc(Cl)ccc1F,-3
CCN1C(=N)C(C#N)C(c2ccc3[nH]c4ccccc4c3c2)c2nc(C)oc21 (configuration not stated),-22
O=C1c2ccccc2C(=O)c2c1ccc(O)c2O,85*
COc1ccc(CN(C)C(=S)NC2CC3CCC2C3)cc1OC (configuration not stated),-3
CC1(c2ccccc2F)NC(=O)N(Cc2noc(-c3ccsc3)n2)C1=O (configuration not stated),-9
O=C1COCc2cc(-c3cnc4ccccc4c3)ccc2N1CCN1CCOCC1,1
CN(C)c1nc2nonc2nc1NC1CCC1,-4
NC(=S)N=Nc1ccc(NN=C(N)N)cc1,79*
O=C(Nc1ccc2scnc2c1)C1CC(=O)N(CC2CC2)C1 (configuration not stated),-13
Nc1nc(N)nc(SCC(=O)Nc2ccc3[nH]c(=O)[nH]c3c2)n1,-1
CCc1cc(=O)[nH]c2n[nH]c(=S)n12,9
Cc1cc(O)c(C=O)c2c1C(=O)Oc1c(C)c(O)c3c(c1O2)C(O)OC3=O (configuration not stated),85*
FC(F)(F)Oc1ccc(Nc2ncnc3[nH]ncc23)cc1,0
O=C1C=CC2C3C(=O)N(c4ccccc4)C(=O)C3C1N2c1ccccc1 (configuration not stated),92*
Cc1noc(C)c1CN(C)Cc1cc(=O)n2cc(Cl)ccc2n1,2
CCn1cncc1CNC(=O)[C@H]1C[C@@](C)(C(=O)O)N(C)[C@H]1c1ccccc1,-14
CCn1c(C)cc(O)c(C(c2ccc(SC)cc2)N2CCCCC2)c1=O (configuration not stated),-8
CC(=O)Oc1ccccc1CN1C(=O)C(C)(C)ON=C1c1ccc(C(F)(F)F)cc1,-13
Cc1ccc(-c2cnc(CCC(=O)N3CCc4ccccc4C3)o2)cc1C,78*
CCCCCCCCCCCC[N+](C)(C)CCOc1ccccc1,9
CCOC(=O)c1c[nH]cc(C)c1=O,-7
SMILES,mcGAS MS inh
Cc1[nH]c2nc3ccccc3n2c(=O)c1CCC#N,3
O=C1CSC(N2CCCCC2)=N1,-17
CC(C)c1cc(C2CCN(C(=O)c3nc(C(C)C)cs3)CC2)[nH]n1,-25
C=C(Br)CNC(=O)N1CCCN(C(=O)c2ccccc2Cl)CC1,-4
O=C(O)CNC(=O)CN1C(=O)CSC1=S,13
CC(C)C(=O)Nc1cc(C2CC2)nn1C1CCS(=O)(=O)C1 (configuration not stated),82*
Cc1cc(O)c(-c2ccn[nH]2)c(=O)o1,-3
COc1ccc(-c2ccc(=O)n(CC(N)=O)n2)cc1OC,-7
OC[C@@H]1CCCN1Cc1csc(-c2ccc(Br)cc2)n1,4
Cn1c(N)c(C(=O)CSc2nnc3c(n2)[nH]c2ccccc23)c(=O)n(C)c1=O,-5
Cc1ccc([N+](=O)[O-])cc1N=Cc1nc(-c2ccccc2F)oc1O,81*
C[N+](C)(C)CCCCCC[N+](C)(C)C,-8
Cc1cc(C)cc(NCCC(=O)N=c2sccn2C)c1,-11
Cn1c(=NN=C2CC3C=CCC23)sc2ccccc21 (configuration not stated),-3
Cc1ccc2c(c1)c(CNC(=O)c1ccccc1C1CCNC1)nn2C (configuration not stated),-19
O=C(Cn1ccnc1-c1ccnc(N2CCSCC2)c1)NCc1ccc(F)cc1,-2
Cc1ccc(C(O)=C2C(=O)C(=O)N(Cc3cccnc3)C2c2cccnc2)cc1 (configuration not stated),5
CC(=O)Nc1ccc(F)c(NC(=O)CCn2nc(-c3cccs3)oc2=O)c1,-1
O=C(Cn1ccn(-c2cccc3ccccc23)c(=O)c1=O)Nc1cccc(Cl)c1,-6
CCOCCOC(=O)C1=C(C)N(CC)C(=O)NC1c1ccc([N+](=O)[O-])cc1 (configuration not stated),98*
O=C1c2c(O)ccc(O)c2C(=O)c2c(NCCNCCO)ccc(NCCNCCO)c21,83*!
CSC1(CNc2ccc(Br)cn2)CCOCC1,71*
CCc1noc(C(C)N2CCN(S(=O)(=O)c3c(C)c(C)c(C)c(C)c3C)CC2)n1 (configuration not stated),-3

# Assay outcomes (PubChem BioAssay)
